Results taken from PubChem BioAssay (EPA / NIEHS).
Activity calls are given as the source filed them. The calls were made as follows: active = hit-call score of the fitted dose curve at least 0.9, where 1 is the maximum; inactive = score below 0.9.

Assays:
[1] = ATG_ERE_CIS: Attagene CIS-FACTORIAL HepG2 Assay for Estrogen Response Element (ERE) (AID 2282940); conditions: HepG2 ERE cis-reporter, Attagene RNA transcript; actives raise or lower the signal
Outline: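 Transient MRTU transfection of human HepG2; cis-element promoters; 24 h dosing; total RNA → RT (oligo dT) → PCR → 6-FAM primer extension → HpaI digest → CE fluorescence. Bidirectional fit, DMSO baseline.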

[2] = ATG_Ets_CIS: Attagene CIS-FACTORIAL HepG2 Assay for human Erythroblast Transformation Specific (ETS) (AID 2282941); conditions: HepG2 ETS cis-reporter transcription, actives raise or lower the signal
Outline: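 Human HepG2 hepatoma cells were transiently transfected with promoter-driven reporter constructs and treated for 24 hours. Reporter transcripts were quantified by RT-PCR with fluorescent primer extension; bidirectional curve fitting used DMSO as reference.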

[3] = target: Hepatocyte nuclear factor 3-beta (Homo sapiens) (UniProt Q9Y261); experiment: ATG_FoxA2_CIS: Attagene CIS-FACTORIAL HepG2 Assay for human Forkhead box A2 (FOXA2) (AID 2282942); conditions: HepG2 cis-reporter transcription factor activity, 24 h; actives raise or lower the signal
Hepatocyte nuclear factor 3-beta (Homo sapiens), sequence (Q9Y261 whole entry, looked up): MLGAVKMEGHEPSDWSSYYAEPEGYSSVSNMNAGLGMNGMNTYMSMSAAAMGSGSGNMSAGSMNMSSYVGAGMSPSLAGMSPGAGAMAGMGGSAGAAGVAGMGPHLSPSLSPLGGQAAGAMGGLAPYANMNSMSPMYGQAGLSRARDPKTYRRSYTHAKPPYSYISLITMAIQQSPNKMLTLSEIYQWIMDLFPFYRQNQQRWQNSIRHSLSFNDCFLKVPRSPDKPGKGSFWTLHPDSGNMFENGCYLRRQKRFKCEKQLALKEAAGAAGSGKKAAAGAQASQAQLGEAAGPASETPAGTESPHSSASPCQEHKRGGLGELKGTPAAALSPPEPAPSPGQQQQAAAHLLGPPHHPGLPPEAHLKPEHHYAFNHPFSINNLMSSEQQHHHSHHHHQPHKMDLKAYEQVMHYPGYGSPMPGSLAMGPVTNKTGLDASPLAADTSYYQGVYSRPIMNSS
Outline: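 Transient MRTU transfection of HepG2 liver cells; 24 h treatment; total RNA → oligo(dT) RT → PCR → FAM primer extension → HpaI cut → CE. Bidirectional fit vs DMSO.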

[4] = ATG_FoxO_CIS: Attagene CIS-FACTORIAL HepG2 Assay for human Forkhead box O (FoxO) (AID 2282943); conditions: HepG2 Attagene cis-reporter, FoxO element, mRNA; actives raise or lower the signal
Outline: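 Human hepatoma HepG2 cells carry transiently introduced reporter transcription units controlled by cis promoter elements. Chemical treatment lasted 24 h, and mRNA signal was compared with DMSO.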

[5] = ATG_GATA_CIS: Attagene CIS-FACTORIAL HepG2 Assay for human GATA Binding Protein (AID 2282944); conditions: HepG2 GATA cis-element reporter, Attagene multiplex mRNA; actives raise or lower the signal
Outline: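 Transient MRTU transfection, HepG2, 24 h compound exposure. Total RNA → oligo(dT) RT → PCR → 6-FAM primer extension → HpaI cut → CE. Bidirectional fit vs DMSO.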

[6] = ATG_GLI_CIS: Attagene CIS-FACTORIAL HepG2 Assay for human Zinc Finger Protein GLI1 (AID 2282945); conditions: HepG2, Attagene cis-factorial reporter mRNA, GLI element; actives raise or lower the signal
Outline: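 Bidirectional curve fits relative to DMSO, using reporter mRNA levels from RT-PCR plus capillary electrophoresis. Cells were HepG2 transiently carrying cis-regulated reporter constructs, harvested 24 h after dosing.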

[7] = ATG_GRE_CIS: Attagene CIS-FACTORIAL HepG2 Assay for human Glucocorticoid Response Elements (GRE) (AID 2282947); conditions: HepG2 GRE cis-reporter, Attagene multiplex mRNA; actives raise or lower the signal
Outline: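 Transient MRTU transfection of human HepG2 liver cells; cis-regulated reporters report endogenous factors. 24 h dosing → RNA isolation → RT-PCR → 6-FAM primer extension → HpaI cut → CE fragment analysis. Bidirectional fit, DMSO negative control.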

[8] = ATG_ISRE_CIS: Attagene CIS-FACTORIAL HepG2 Assay for human Interferon Regulatory Factor 1 (IRF1) binding to an Interferon-Stimulated Response Element (ISRE) (AID 2282948); conditions: HepG2 ISRE cis-reporter (Attagene), mRNA transcription readout; actives raise or lower the signal
Outline: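 Cell-based cis-reporter assay; HepG2; 24 h exposure; reporter mRNA by RT-PCR plus capillary electrophoresis fluorescence; activity in either direction scored relative to DMSO.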

[9] = ATG_M_32_CIS: Attagene CIS-FACTORIAL HepG2 Assay for M32 Transcription Factor (Internal Marker) (AID 2282949); conditions: HepG2 Attagene cis-factorial M32 reporter, mRNA; actives raise or lower the signal;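 also: background control marker of the multiplexed CIS panel rather than a real target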
Outline: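 Fluorescent capillary electrophoresis peaks of HpaI-digested, FAM-labelled RT-PCR reporter products give the signal. Source: transiently transfected human liver HepG2 cells, 24 h after chemical dosing; bidirectional fitting against DMSO.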

[10] = ATG_M_06_CIS: Attagene CIS-FACTORIAL HepG2 Assay for M06 Transcription Factor (Internal Marker) (AID 2282950); conditions: HepG2 Attagene CIS-FACTORIAL M06 internal marker reporter; actives raise or lower the signal
Outline: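 Read-out is fluorescence of labelled reporter cDNA fragments resolved by capillary electrophoresis after RT-PCR. Cells: HepG2 carrying transfected cis-promoter reporter units, treated 24 h. Gain or loss of signal fitted relative to DMSO.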

[11] = target: Hypoxia-inducible factor 1-alpha (Homo sapiens) (UniProt Q16665); experiment: ATG_HIF1a_CIS: Attagene CIS-FACTORIAL HepG2 Assay for human Hypoxia Inducible Factor 1 (HIF1A) (AID 2282951); conditions: HepG2 Attagene cis-factorial HIF1a reporter transcription; actives raise or lower the signal
Hypoxia-inducible factor 1-alpha (Homo sapiens), sequence (Q16665 whole entry, looked up, the tested form may be a part): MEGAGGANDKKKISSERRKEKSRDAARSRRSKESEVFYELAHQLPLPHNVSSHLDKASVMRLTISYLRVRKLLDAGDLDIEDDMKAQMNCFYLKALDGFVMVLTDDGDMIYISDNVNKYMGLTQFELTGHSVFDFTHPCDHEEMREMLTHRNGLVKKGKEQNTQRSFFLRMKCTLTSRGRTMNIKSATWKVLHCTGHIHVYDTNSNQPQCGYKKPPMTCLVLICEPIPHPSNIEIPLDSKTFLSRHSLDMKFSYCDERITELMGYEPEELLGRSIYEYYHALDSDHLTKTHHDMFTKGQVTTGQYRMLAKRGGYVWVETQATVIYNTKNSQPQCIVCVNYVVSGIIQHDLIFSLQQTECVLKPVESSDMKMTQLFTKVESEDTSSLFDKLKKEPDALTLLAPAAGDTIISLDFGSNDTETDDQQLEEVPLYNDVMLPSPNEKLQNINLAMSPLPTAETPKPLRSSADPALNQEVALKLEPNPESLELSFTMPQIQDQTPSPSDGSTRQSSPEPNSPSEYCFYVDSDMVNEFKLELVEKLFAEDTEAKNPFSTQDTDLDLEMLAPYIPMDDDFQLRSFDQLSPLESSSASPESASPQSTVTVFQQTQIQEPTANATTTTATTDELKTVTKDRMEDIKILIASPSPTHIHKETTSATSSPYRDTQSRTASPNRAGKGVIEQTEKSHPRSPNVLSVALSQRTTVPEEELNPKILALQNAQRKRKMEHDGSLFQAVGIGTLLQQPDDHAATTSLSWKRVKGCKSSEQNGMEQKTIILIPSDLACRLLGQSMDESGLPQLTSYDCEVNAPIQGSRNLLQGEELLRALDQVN
Outline: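 Transient MRTU transfection of human HepG2 liver cells, 24 h compound treatment, then total RNA isolation, oligo(dT) reverse transcription, PCR amplification, fluorescent labelling and capillary electrophoresis of reporter fragments. Gain or loss relative to DMSO.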

[12] = target: Hepatocyte nuclear factor 6 (Homo sapiens) (UniProt Q9UBC0); experiment: ATG_HNF6_CIS: Attagene CIS-FACTORIAL HepG2 Assay for human Hepatocyte Nuclear Factor 6 (HNF6) (AID 2282952); conditions: HepG2 Attagene cis-factorial HNF6 reporter transcription; actives raise or lower the signal
Hepatocyte nuclear factor 6 (Homo sapiens), sequence (Q9UBC0 whole entry, looked up): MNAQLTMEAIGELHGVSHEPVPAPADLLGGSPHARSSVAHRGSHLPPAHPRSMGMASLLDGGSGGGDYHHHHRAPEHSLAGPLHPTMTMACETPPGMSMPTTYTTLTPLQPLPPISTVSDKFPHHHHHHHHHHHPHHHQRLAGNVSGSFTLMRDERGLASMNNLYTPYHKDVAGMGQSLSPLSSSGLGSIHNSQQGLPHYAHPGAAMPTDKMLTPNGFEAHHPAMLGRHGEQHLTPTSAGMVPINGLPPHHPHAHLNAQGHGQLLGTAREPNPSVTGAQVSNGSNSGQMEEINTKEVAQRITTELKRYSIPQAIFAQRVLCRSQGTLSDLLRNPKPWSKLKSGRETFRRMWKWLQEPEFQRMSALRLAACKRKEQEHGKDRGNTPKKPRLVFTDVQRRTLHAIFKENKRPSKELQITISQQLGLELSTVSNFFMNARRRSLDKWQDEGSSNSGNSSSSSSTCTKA
Outline: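 Multiplexed mRNA reporter assay in transfected HepG2; 24 h dosing; RT-PCR plus capillary electrophoresis fluorescence; DMSO-referenced bidirectional curve fitting.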

[13] = target: Heat shock factor protein 1 (Homo sapiens) (UniProt Q00613); experiment: ATG_HSE_CIS: Attagene CIS-FACTORIAL HepG2 Assay for human Heat Shock Transcription Factor 1 (HSE) (AID 2282953); conditions: HepG2 HSE cis-reporter, Attagene RNA transcription; actives raise or lower the signal
Heat shock factor protein 1 (Homo sapiens), sequence (Q00613 whole entry, looked up): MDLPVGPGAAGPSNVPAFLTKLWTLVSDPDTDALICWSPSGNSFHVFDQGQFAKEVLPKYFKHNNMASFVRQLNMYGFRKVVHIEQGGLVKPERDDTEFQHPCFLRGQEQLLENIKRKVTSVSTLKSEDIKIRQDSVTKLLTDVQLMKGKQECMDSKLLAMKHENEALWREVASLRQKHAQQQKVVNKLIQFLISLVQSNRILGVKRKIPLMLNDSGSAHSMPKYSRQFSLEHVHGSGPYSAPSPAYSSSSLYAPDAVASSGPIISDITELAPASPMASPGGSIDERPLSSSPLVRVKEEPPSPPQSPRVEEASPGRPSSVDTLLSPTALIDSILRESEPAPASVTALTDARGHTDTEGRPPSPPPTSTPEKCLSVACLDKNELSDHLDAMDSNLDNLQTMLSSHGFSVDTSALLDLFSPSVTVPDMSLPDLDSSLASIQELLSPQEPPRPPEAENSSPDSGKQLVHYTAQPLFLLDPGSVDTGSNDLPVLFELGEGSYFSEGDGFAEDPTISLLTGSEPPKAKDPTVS
Outline: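 HepG2, transient MRTU transfection, cis-promoter reporters (endogenous TF activity). 24 h compound. RNA → oligo(dT) RT → PCR → 6-FAM primer extension → HpaI cut → CE. Bidirectional fit vs DMSO.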

[14] = ATG_MRE_CIS: Attagene CIS-FACTORIAL HepG2 Assay for human Metal Responsive Element (MRE) (AID 2282954); conditions: HepG2 MRE cis-reporter transcription, Attagene multiplex; actives raise or lower the signal
Outline: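 Transient MRTU transfection of HepG2 (FuGene 6); 24 h dosing; total RNA → oligo(dT) RT, PCR, 6-FAM primer extension, HpaI cut, CE. Bidirectional fit vs DMSO.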

[15] = ATG_PBREM_CIS: Attagene CIS-FACTORIAL HepG2 Assay for human Phenobarbital-responsive Enhancer Module (PBREM) (AID 2282955); conditions: HepG2 PBREM cis-reporter, Attagene multiplexed transcription; actives raise or lower the signal
Outline: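 Endogenous transcription factors in human liver HepG2 cells drive a PBREM cis-element reporter, whose transcript level after 24 h treatment is quantified by RT-PCR with capillary electrophoresis; activity fitted in both directions against DMSO.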

[16] = target: Paired box protein Pax-6 (Homo sapiens) (UniProt P26367); experiment: ATG_Pax6_CIS: Attagene CIS-FACTORIAL HepG2 Assay for human Paired Box 6 (PAX6) (AID 2282956); conditions: HepG2 CIS-FACTORIAL PAX6 reporter transcription, RNA readout; actives raise or lower the signal
Paired box protein Pax-6 (Homo sapiens), sequence (P26367 whole entry, looked up): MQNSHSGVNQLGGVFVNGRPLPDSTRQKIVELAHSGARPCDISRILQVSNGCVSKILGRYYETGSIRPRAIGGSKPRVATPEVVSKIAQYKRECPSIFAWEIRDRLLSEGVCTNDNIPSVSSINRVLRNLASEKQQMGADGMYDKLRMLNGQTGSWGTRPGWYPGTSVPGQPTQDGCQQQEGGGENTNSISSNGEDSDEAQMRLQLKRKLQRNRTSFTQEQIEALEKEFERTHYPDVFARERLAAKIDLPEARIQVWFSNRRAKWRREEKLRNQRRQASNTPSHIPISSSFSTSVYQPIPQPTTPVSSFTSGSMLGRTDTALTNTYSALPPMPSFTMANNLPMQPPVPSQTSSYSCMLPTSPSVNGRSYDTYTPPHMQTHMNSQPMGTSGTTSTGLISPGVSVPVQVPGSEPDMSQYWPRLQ
Outline: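 Multiplexed cis-reporter HepG2 system; 24 h treatment; reporter mRNA read by RT-PCR/CE fluorescence; bidirectional fit vs DMSO.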

[17] = ATG_PXRE_CIS: Attagene CIS-FACTORIAL HepG2 Assay for human Pregnane X Receptor Element (PXRE) (AID 2282957); conditions: HepG2 Attagene CIS-FACTORIAL PXRE reporter, mRNA; actives raise or lower the signal
Outline: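 Cells: HepG2, transiently transfected reporter units under cis promoter control. Exposure: 24 h. Detection: reporter mRNA via RT-PCR/CE fluorescence; bidirectional fitting, DMSO-referenced.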

[18] = ATG_PPRE_CIS: Attagene CIS-FACTORIAL HepG2 Assay for human Peroxisome Proliferator-activated Response Element (PPRE) (AID 2282958); conditions: HepG2 PPRE cis-element reporter, Attagene transcription factor profiling; actives raise or lower the signal
Outline: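 HepG2, transient MRTU transfection (cis promoter elements, endogenous TFs). 24 h dosing. RNA → oligo(dT) RT → PCR → 6-FAM primer extension → HpaI digest → CE. Bidirectional fit vs DMSO.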

[19] = ATG_RORE_CIS: Attagene CIS-FACTORIAL HepG2 Assay for human RAR-related Orphan Receptor Element (RORE) (AID 2282959); conditions: HepG2 Attagene cis-factorial RORE reporter, mRNA; actives raise or lower the signal
Outline: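 Transient MRTU transfection of human HepG2 liver cells (FuGene 6); 24 h compound exposure; TriZol RNA, oligo(dT) RT, PCR, FAM labeling, HpaI cut, CE fragment analysis. DMSO = negative control/baseline.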

[20] = target: Bile acid receptor (Homo sapiens) (UniProt Q96RI1); experiment: ATG_IR1_CIS: Attagene CIS-FACTORIAL HepG2 Assay for human Nuclear Receptor Subfamily 1 Group H Member 4 (NR1H4), IR1 submotif (AID 2282946); conditions: IR1 reporter transcription, actives raise or lower the signal
Bile acid receptor (Homo sapiens), sequence (Q96RI1 whole entry, looked up, the tested form may be a part): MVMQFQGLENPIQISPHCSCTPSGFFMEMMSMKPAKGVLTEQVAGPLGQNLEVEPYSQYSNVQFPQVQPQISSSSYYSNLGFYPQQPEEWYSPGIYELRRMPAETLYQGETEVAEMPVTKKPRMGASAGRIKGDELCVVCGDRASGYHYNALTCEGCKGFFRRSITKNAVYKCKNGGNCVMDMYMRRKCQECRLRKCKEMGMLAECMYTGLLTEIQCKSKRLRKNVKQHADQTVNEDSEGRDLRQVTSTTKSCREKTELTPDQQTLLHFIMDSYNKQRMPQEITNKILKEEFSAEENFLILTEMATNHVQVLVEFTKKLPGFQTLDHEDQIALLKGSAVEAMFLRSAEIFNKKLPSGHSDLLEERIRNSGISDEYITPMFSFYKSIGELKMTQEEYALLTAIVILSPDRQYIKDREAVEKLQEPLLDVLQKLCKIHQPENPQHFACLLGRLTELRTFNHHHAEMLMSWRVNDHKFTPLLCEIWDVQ
Outline: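 Cells (human HepG2) carry transiently transfected cis-promoter reporter transcription units. Compounds are incubated 24 h, total RNA is reverse-transcribed and amplified, and labelled fragments are resolved by capillary electrophoresis. Curves use DMSO as baseline.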

Measured: AC50

CC(C)[C@@H](Nc1ccc(C(F)(F)F)cc1Cl)C(=O)OC(C#N)c1cccc(Oc2ccccc2)c1 (stereo partly drawn)
active: [15] 1.43 µM | [17] 0.693 µM
not listed: [20]
inactive: all other assays above

C1CCC(C2CCCCC2)CC1
not listed: [7] | [17]
inactive: all other assays above

CCOP(=S)(OCC)SCSc1cc(Cl)ccc1Cl
not listed: [20]
inactive: all other assays above

O=c1[nH]c2ccccc2n1C1CCN(CCCC(c2ccc(F)cc2)c2ccc(F)cc2)CC1
active: [1] 4.17 µM | [8] 3.71 µM
not listed: [11] | [15] | [18]
inactive: all other assays above

C[N+](C)(C)Cc1ccccc1
not listed: [14] | [15] | [17] | [18] | [19]
inactive: all other assays above

Cc1cccc(C)c1NC(=O)CN1CCCC1=O
active: [17] 100 µM
not listed: [13] | [15] | [18]
inactive: all other assays above

COCC(=O)N(c1c(C)cccc1C)[C@H](C)C(=O)OC
active: [17] 27.7 µM
not listed: [7]
inactive: all other assays above

CN(C)c1ccc(N=O)cc1
active: [20] 9.69 µM | [7] 23.6 µM | [8] 9.25 µM | [13] 25.4 µM
not listed: [14] | [18]
inactive: all other assays above

NC(=O)CCl
active: [17] 27.2 µM
not listed: [20]
inactive: all other assays above

Oc1cccc(-c2ccccc2)c1
active: [1] 6.35 µM | [17] 27.2 µM
not listed: [20]
inactive: all other assays above

CCCCCCCCCCCCBr
not listed: [18] | [20]
inactive: all other assays above

OC(c1ccc(Cl)cc1)(c1ccc(Cl)cc1)c1cccnc1
active: [6] 9.04 µM | [20] 13.6 µM | [17] 1.89 µM
not listed: [14]
inactive: all other assays above

O=[N+]([O-])c1c2ccccc2cc2ccccc12
active: [1] 7.14 µM | [17] 3.8 µM
not listed: [18] | [20]
inactive: all other assays above

CC(C)(c1ccc(O)c(-c2ccccc2)c1)c1ccc(O)c(-c2ccccc2)c1
active: [14] 2.93 µM | [17] 0.965 µM
not listed: [10] | [18]
inactive: all other assays above
